From PubChem
USP17 inh – human USP17-like deubiquitinase inhibition. purified USP17, Ub-rhodamine cleavage fluorescence, 3 h. inhibition, % at 50 µM. hit rate 6.5% among 47,000
USP28 block – human USP28 deubiquitinase inhibition; AID 1645857; inhibition, % at 25 µM; hit rate 3% among 47,000; purified USP28, Ub-rhodamine cleavage fluorescence, 30 min
USP30 inh – blocks human USP30 ubiquitin-rhodamine cleavage | purified USP30, Ub-rhodamine cleavage fluorescence | hit rate 5.3% among 47,000 | Q70CQ3 | inhibition, % at 25 µM
Target sequence (Q70CQ3 whole entry, looked up): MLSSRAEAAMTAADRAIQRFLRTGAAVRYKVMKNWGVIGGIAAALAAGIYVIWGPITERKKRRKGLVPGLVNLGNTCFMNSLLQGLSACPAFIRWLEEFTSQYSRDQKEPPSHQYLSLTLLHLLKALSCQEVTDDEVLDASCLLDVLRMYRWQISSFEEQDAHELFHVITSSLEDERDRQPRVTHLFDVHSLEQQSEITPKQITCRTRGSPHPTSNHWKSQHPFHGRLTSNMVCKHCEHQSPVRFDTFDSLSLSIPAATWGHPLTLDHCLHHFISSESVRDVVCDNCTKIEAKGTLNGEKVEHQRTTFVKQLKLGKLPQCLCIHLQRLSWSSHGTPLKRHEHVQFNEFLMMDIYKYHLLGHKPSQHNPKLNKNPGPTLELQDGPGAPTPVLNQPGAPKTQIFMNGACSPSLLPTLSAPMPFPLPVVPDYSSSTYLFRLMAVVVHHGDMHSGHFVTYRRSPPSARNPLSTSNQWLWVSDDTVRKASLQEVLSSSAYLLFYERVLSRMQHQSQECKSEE
The depositor's hits bear a star. Most compounds without a hit are left out; they make up all but 11% or so of the library. Cut-off read from the data, not from the text of the source: active = inhibition above about 30%; inactive = the rest.

`COc1ccccc1Nc1c(-c2nc(C)no2)cnc2nc(C)ccc12` gave USP17 inh -16.4, USP28 block -0.7 and USP30 inh -11.4.
For COc1ccc(OC)c(NC(=O)CSc2nc(C)nc3c2oc2ccccc23)c1 the results were USP17 inh 60.9*, USP28 block 7.5 and USP30 inh 18.1.
Screening N#Cc1ccccc1Sc1ccccc1C(=O)Nc1ccc(Cl)cc1 returned USP17 inh 0.3, USP28 block -8.4 and USP30 inh 3.6.
CCNc1cc(N2CCCC(CCC(=O)N3CCN(CC)CC3)C2)ncn1 (centres undefined) was read as USP17 inh -31.3, USP28 block -23.6 and USP30 inh -86.3.
Screening O=C(Nc1ccc(N2CCN(Cc3ccc(F)cc3)C2=O)nc1)C1CCC1 returned USP17 inh 60.1*, USP28 block 38.4* and USP30 inh 62.6*.
`COc1ccccc1CNCC(O)(c1ccccc1)c1ccc(F)cc1` (centres undefined) gave USP17 inh 7.7, USP28 block 20.2 and USP30 inh 35.9*.
Screening Cc1cc(C)n(-c2ccc(C(=O)Nc3cccc(Cl)c3C)nn2)n1 returned USP17 inh 15.7, USP28 block -8.3 and USP30 inh 1.4.
Screening CC(=O)c1cccc(S(=O)(=O)Nc2ccccc2Cc2ccccc2)c1 returned USP17 inh 3.8, USP28 block 19.7 and USP30 inh -5.2.
`O=C(CSc1ncc(CO)n1CC(=O)NC1CC1)Nc1ccc(Br)cc1` gave USP17 inh 0.3, USP28 block 8.3 and USP30 inh 7.9.
Screening Cc1sc(NC(=O)CN(C)C2CCCCC2)nc1-c1ccc2c(c1)CCN2C(=O)c1cccc(F)c1 returned USP17 inh 11.8, USP28 block -9.5 and USP30 inh 5.6.
For NC(=O)CCN1CCN(S(=O)(=O)c2ccc3c(c2)OCCCO3)CC1 the results were USP17 inh 3.8, USP28 block 2.7 and USP30 inh 15.8.
For COc1ccc(-c2cc(=O)[nH]c(Nc3nc(C)c4cc(C)ccc4n3)n2)cc1 the results were USP17 inh 8.0, USP28 block 4.8 and USP30 inh 2.1.
C/C=C(\C)C(OC)C(C)/C=C(C)/C=C/C/C(C)=C/Cc1[nH]c(OC)c(OC)c(=O)c1C (centres undefined) was read as USP17 inh -30.9, USP28 block -16.0 and USP30 inh -40.9.
Screening CC(=O)N1CCc2cc(S(=O)(=O)NCCC(=O)NCCc3ccc(S(N)(=O)=O)cc3)ccc21 returned USP17 inh 6.2, USP28 block 5.1 and USP30 inh 12.2.
`COc1ccc(CN(CC(=O)NC2CCCCC2)C(=O)CCC(=O)Nc2ccccn2)cc1` gave USP17 inh 3.9, USP28 block 0.5 and USP30 inh 48.0*.
NS(=O)(=O)c1cc(C(=O)OCC(=O)NC2CCCc3ccccc32)ccc1Cl (centres undefined) was read as USP17 inh 55.2*, USP28 block 13.2 and USP30 inh 31.8*.
`Cn1c(=O)c2c(nc3n(CCCCO)c(-c4ccccc4)cn23)n(C)c1=O` gave USP17 inh 0.5, USP28 block 14.3 and USP30 inh 16.6.
COc1ccccc1C(=O)N1CCN(c2nc(-c3ccc(Cl)cc3)no2)CC1 was read as USP17 inh 3.1, USP28 block 3.2 and USP30 inh 5.3.
`COc1ccc2oc(=O)c(N(C)S(=O)(=O)c3ccc(C)cc3)cc2c1` gave USP17 inh 7.1, USP28 block 25.7 and USP30 inh -13.6.
`O=C(COc1ccccc1)N(Cc1ccccc1O)c1ccccc1Cl` gave USP17 inh 28.9, USP28 block 25.2 and USP30 inh 33.0*.
`O=C(c1cscn1)N1CC2(CCN(CC(c3ccccc3)c3ccccc3)CC2)C1` gave USP17 inh 3.1, USP28 block 1.3 and USP30 inh 20.7.
Screening NS(=O)(=O)c1ccc(Cl)c(C(=O)OCc2csc(Nc3ccccc3)n2)c1 returned USP17 inh 10.0, USP28 block 70.8* and USP30 inh 5.7.
Screening O=C1CC(c2cc3c(cc2Br)OCO3)c2cc3c(cc2N1)OCCO3 (centres undefined) returned USP17 inh 66.9*, USP28 block 10.6 and USP30 inh 17.9.
O=C(CN(CCC1=CCCCC1)S(=O)(=O)c1ccc(Cl)cc1)Nc1ccc(F)c(F)c1 was read as USP17 inh -7.2, USP28 block -9.7 and USP30 inh -15.9.
`COc1cc(C#N)c(NC(=NCc2ccc(F)cc2)SC)cc1OC` gave USP17 inh 53.4*, USP28 block 35.1* and USP30 inh 47.6*.
